The text below walks through data of publication PMC7862700, “An all-to-all approach to the identification of sequence-specific readers for epigenetic DNA modifications on cytosine”.

Holding throughout (assay): DAPPL (digital affinity profiling via proximity ligation, sequencing); 10 mM Tris-HCl pH 7.5, 50 mM NaCl, 1 mM DTT, 4% glycerol, room temperature, 30 min; GST-TFs on glutathione beads, 16-mer random dsDNA library, 0.1% formaldehyde crosslink after washing; high values mean tight binding
One assay deals with T1, FEV (Homo sapiens, UniProt Q99581 1-238).
T1 sequence: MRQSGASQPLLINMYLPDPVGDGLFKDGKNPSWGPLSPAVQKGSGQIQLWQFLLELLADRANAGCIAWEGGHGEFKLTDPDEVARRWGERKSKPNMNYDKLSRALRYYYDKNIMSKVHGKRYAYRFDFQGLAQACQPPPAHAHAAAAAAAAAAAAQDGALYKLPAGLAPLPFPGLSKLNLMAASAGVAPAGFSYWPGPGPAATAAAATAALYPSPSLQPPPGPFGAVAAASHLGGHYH
Particulars: protein: recombinant; tags: N-terminal GST; dsDNA, one strand shown. In short, it runs like this: (§1)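 Binding signal is defined as a hexamer's read frequency for one factor over its frequency for the tag-only sample. To obtain reads, GST-fused human transcription factors were expressed in yeast, captured on glutathione beads, barcoded with DNA and pooled with that sample. Pools met 200 nmole of a 16-mer random double-stranded DNA library in Tris/NaCl/DTT/glycerol buffer for 30 min at room temperature before washing, 0.1% formaldehyde crosslinking, proximity ligation (BsaI/T4 ligase, 1 h, 37 °C), PCR and Illumina NextSeq500 sequencing.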

A further assay addresses ETV5 (Homo sapiens, UniProt P41161 1-510). Particulars: protein: recombinant; tags: N-terminal GST; dsDNA, one strand shown. In a few lines: as §1
For another assay, the target named is HSF1 (Homo sapiens, UniProt Q00613 1-529). Particulars: protein: recombinant; tags: N-terminal GST; chain copies: 3; dsDNA, one strand shown. In short, it runs like this: as §1
Chain of HSF1 (Q00613 whole entry): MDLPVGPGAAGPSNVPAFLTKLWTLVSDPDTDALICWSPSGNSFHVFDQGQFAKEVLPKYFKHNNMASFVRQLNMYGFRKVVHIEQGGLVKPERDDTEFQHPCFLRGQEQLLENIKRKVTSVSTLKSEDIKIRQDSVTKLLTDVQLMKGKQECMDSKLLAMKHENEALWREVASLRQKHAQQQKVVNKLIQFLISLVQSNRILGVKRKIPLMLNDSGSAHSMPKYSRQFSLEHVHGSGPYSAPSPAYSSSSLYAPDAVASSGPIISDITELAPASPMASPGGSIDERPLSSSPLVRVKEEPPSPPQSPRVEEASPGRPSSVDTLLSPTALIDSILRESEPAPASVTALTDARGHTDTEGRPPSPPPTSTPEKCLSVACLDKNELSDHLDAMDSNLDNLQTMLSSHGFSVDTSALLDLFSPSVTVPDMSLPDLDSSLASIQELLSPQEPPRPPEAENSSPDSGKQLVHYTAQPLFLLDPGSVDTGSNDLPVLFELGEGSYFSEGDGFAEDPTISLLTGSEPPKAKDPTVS
A further assay has as its target T2, SPIC (Homo sapiens, UniProt Q8N5J4 1-248).
T2 sequence: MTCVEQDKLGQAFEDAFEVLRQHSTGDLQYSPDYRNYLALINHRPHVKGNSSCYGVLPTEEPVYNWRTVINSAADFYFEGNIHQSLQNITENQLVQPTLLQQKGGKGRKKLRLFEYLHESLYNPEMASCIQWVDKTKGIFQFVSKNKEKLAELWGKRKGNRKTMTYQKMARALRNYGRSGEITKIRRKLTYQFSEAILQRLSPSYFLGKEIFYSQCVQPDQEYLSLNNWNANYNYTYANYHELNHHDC
Particulars: protein: recombinant; tags: N-terminal GST; dsDNA, one strand shown. In a few lines:
as §1

For another assay, the target named is ELF4 (Homo sapiens, UniProt Q99607 1-663). Particulars: protein: recombinant; tags: N-terminal GST; dsDNA, one strand shown. In a few lines:
as §1

The target of a further assay is T3, ELK4 (Homo sapiens, UniProt P28324-2 1-405).
T3 sequence: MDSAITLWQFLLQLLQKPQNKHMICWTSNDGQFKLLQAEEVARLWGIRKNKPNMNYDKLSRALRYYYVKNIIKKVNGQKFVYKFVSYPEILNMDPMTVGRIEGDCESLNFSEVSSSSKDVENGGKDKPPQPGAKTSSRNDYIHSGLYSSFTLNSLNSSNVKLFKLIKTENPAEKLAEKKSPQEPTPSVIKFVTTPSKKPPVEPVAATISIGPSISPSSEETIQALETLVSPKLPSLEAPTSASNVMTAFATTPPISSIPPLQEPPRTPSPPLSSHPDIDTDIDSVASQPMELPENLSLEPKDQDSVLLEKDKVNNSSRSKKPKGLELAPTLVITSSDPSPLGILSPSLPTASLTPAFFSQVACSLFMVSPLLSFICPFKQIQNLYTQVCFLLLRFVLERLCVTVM
Conditions: protein: recombinant; tags: N-terminal GST; dsDNA, one strand shown. In short, it runs like this: as §1

For another assay, the target named is T4, ETV2 (Homo sapiens, UniProt O00321 1-342).
T4 sequence: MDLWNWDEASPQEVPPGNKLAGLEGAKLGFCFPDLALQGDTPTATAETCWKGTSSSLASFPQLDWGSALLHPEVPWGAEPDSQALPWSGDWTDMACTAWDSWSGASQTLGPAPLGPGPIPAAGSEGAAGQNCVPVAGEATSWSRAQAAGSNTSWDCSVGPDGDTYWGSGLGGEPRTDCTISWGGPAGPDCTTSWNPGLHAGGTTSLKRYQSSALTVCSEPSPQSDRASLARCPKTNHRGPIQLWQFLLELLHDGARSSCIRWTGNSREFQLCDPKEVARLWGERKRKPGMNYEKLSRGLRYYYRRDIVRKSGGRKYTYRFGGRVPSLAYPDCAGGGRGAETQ
Particulars: protein: recombinant; tags: N-terminal GST; dsDNA, one strand shown. In short, it runs like this: as §1

For the next assay, the target named is T5, ELF3 (Homo sapiens, UniProt P78545 1-371).
T5 sequence: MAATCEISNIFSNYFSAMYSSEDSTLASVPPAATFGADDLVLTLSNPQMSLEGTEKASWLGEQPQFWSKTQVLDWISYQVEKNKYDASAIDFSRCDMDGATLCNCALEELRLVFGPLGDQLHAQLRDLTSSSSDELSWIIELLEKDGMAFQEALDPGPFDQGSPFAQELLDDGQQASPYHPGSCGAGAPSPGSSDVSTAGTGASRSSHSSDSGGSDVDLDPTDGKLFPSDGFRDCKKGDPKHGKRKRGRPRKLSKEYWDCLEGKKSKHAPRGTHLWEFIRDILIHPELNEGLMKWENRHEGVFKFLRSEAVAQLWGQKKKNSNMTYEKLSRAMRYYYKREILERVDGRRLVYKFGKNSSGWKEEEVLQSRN
Conditions: protein: recombinant; tags: N-terminal GST; dsDNA, one strand shown. In a few lines:
as §1

The next assay has as its target CRX (Homo sapiens, UniProt O43186 1-299). Particulars: protein: recombinant; tags: N-terminal GST; dsDNA, one strand shown. In short, it runs like this: as §1
A further assay addresses ETV1 (Homo sapiens, UniProt P50549 1-477). Conditions: protein: recombinant; tags: N-terminal GST; dsDNA, one strand shown. In a few lines: as §1
The next assay addresses T6, ERF (Homo sapiens, UniProt P50548 1-548).
T6 sequence: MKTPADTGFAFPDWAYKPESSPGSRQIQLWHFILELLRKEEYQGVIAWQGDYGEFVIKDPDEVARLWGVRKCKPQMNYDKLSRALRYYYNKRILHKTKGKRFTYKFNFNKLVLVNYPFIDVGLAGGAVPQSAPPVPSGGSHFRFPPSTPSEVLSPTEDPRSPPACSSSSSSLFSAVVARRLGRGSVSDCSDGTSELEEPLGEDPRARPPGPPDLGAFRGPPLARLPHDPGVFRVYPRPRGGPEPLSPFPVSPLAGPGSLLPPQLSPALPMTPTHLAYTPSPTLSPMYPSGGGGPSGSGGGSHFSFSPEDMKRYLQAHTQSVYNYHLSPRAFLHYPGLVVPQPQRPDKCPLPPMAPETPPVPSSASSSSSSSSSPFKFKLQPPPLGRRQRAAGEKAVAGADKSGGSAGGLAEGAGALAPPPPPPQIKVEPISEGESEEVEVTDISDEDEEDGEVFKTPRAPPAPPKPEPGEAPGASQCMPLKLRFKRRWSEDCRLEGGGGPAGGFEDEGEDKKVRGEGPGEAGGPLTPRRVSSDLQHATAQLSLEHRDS
Particulars: protein: recombinant; tags: N-terminal GST; dsDNA, one strand shown. In a few lines: as §1

The next assay addresses T7, ETV3L (Homo sapiens, UniProt Q6ZN32 1-361).
T7 sequence: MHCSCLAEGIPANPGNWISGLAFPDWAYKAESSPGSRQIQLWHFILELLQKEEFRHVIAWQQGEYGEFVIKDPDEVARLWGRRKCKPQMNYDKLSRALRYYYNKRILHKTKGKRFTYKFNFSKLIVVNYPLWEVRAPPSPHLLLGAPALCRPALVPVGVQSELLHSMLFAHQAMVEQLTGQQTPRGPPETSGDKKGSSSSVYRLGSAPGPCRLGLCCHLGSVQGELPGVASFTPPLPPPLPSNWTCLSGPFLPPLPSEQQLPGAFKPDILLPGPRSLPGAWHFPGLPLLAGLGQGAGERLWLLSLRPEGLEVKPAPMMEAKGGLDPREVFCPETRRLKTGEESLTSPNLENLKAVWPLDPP
Particulars: protein: recombinant; tags: N-terminal GST; dsDNA, one strand shown. In short, it runs like this:
as §1

Another assay has as its target T8, ETS2 (Homo sapiens, UniProt P15036 1-469).
T8 sequence: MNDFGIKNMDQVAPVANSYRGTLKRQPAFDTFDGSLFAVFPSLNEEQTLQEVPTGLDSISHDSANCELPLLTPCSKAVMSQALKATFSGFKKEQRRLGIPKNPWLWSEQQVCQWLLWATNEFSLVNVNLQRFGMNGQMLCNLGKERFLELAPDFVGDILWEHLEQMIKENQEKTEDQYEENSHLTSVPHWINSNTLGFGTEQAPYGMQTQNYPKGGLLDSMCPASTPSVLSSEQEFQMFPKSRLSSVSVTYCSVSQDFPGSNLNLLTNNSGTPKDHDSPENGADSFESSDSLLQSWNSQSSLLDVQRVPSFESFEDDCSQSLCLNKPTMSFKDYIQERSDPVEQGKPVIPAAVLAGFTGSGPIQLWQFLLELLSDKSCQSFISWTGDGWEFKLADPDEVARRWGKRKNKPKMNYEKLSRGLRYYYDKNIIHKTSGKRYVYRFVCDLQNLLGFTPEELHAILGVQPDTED
Particulars: protein: recombinant; tags: N-terminal GST; dsDNA, one strand shown. In short, it runs like this: as §1

For the next assay, the target named is T9, SPDEF (Homo sapiens, UniProt O95238 1-335).
T9 sequence: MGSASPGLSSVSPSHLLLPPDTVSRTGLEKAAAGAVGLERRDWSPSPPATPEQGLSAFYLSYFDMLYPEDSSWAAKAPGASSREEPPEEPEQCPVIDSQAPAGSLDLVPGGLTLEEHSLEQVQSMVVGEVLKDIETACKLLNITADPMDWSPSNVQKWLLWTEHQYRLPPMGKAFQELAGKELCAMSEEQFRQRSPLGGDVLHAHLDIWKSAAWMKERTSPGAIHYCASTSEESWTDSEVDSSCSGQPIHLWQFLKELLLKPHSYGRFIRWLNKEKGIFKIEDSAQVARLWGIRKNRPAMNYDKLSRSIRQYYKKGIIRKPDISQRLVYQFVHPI
Conditions: protein: recombinant; tags: N-terminal GST; dsDNA, one strand shown. In a few lines: as §1

Another assay deals with T10, ETV7 (Homo sapiens, UniProt Q9Y603 1-341).
T10 sequence: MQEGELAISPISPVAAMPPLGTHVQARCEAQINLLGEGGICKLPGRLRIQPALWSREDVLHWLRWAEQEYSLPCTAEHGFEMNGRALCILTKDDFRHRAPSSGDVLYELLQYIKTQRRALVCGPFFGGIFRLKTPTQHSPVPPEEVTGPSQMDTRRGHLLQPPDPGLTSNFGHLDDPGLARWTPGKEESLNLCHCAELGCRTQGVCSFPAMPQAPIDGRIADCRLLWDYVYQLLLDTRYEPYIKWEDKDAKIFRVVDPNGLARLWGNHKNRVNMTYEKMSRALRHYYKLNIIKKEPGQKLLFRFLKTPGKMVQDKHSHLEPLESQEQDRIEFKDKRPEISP
Conditions: protein: recombinant; tags: N-terminal GST; dsDNA, one strand shown. In a few lines: as §1

The target in a further assay is T11, ELF5 (Homo sapiens, UniProt Q9UKW6-2 1-255).
T11 sequence: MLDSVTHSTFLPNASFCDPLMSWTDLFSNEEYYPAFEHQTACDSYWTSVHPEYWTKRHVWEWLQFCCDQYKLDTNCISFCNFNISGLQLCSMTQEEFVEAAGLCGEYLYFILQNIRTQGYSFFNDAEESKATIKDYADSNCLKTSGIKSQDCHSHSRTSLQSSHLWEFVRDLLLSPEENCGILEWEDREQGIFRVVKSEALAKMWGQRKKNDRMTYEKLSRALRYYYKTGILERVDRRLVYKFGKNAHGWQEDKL
Conditions: protein: recombinant; tags: N-terminal GST; dsDNA, one strand shown. In a few lines: as §1

The target in a further assay is T12, ETV3 (Homo sapiens, UniProt P41162-2 1-143).
T12 sequence: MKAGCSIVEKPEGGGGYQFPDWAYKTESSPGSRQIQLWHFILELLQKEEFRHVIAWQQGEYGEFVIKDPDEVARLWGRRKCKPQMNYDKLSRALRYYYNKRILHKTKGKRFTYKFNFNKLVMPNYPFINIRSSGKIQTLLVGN
Particulars: protein: recombinant; tags: N-terminal GST; dsDNA, one strand shown. In a few lines: as §1

The target of a further assay is ETV6 (Homo sapiens, UniProt P41212 1-452). Conditions: protein: recombinant; tags: N-terminal GST; dsDNA, one strand shown. In short, it runs like this: as §1
Chain of ETV6 (P41212 whole entry): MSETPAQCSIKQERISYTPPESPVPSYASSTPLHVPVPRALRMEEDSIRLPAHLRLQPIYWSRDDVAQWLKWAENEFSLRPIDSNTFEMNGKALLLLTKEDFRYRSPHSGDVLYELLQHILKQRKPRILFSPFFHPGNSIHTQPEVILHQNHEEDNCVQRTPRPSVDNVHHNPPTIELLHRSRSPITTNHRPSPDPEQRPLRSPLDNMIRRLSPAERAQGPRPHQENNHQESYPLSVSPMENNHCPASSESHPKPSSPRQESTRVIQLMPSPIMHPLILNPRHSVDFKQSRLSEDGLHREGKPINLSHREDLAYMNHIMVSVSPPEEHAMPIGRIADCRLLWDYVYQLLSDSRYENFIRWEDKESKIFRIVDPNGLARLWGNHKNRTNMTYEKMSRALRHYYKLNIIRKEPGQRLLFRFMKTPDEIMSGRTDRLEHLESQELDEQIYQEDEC

Chain of CRX (O43186 whole entry): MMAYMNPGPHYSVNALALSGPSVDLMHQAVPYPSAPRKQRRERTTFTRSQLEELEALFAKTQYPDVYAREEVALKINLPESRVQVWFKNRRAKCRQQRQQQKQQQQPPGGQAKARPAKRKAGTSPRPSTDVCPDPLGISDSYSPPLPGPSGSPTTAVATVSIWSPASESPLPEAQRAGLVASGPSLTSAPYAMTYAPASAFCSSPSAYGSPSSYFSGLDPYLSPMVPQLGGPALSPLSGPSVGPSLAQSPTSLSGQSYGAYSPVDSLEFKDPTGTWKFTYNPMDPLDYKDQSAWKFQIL
Chain of ETV5 (P41161 whole entry): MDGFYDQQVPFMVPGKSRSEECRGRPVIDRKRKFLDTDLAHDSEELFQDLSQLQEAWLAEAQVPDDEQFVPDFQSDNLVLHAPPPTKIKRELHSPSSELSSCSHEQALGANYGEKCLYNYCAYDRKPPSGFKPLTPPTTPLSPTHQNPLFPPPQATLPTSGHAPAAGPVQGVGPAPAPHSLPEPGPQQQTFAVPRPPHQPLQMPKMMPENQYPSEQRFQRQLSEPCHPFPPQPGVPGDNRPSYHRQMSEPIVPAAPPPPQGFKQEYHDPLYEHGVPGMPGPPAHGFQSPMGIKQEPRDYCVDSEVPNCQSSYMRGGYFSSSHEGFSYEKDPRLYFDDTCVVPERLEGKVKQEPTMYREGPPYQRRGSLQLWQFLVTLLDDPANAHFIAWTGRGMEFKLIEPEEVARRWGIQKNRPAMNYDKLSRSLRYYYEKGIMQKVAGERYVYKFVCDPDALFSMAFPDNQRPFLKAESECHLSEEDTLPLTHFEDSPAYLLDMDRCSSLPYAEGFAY
Chain of ELF4 (Q99607 whole entry): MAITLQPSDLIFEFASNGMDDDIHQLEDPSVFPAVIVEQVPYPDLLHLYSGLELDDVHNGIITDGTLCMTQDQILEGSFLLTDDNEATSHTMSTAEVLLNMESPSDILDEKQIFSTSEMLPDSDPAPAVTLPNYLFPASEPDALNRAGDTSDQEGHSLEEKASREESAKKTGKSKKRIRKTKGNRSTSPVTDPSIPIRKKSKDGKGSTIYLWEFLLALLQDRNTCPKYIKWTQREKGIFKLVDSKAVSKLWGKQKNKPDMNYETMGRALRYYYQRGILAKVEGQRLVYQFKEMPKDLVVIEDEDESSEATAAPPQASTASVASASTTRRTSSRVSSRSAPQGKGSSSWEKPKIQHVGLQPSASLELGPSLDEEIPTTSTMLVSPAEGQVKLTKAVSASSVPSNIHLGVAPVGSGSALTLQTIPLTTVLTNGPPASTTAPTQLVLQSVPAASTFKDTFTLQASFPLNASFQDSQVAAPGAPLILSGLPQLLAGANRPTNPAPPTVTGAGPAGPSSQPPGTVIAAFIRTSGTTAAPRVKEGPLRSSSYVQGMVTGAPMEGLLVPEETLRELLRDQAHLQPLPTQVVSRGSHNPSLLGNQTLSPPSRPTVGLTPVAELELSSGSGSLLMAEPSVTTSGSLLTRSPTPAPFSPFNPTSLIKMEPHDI
Chain of ETV1 (P50549 whole entry): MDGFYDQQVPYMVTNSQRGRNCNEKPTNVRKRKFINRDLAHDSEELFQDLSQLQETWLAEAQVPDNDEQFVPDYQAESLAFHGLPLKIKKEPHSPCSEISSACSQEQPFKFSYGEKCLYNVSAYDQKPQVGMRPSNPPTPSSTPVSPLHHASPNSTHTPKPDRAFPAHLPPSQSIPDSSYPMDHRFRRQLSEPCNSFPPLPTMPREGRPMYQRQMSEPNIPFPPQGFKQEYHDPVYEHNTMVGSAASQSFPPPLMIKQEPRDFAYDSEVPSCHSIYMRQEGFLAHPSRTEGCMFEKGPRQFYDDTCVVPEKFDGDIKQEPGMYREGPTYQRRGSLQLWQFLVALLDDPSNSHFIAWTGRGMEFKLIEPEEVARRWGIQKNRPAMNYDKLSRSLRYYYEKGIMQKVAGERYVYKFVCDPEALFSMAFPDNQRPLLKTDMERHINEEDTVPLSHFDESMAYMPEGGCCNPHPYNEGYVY

With ATCTAG, the binding signal with FEV was 1.04 fold enrichment (6-mer frequency, TF over GST control); with ETV5 it was 1 fold enrichment (6-mer frequency, TF over GST control); with HSF1, 2.66 fold enrichment (6-mer frequency, TF over GST control); in the assay with SPIC it was 1.19 fold enrichment (6-mer frequency, TF over GST control); in the assay with ELF4, 1.09 fold enrichment (6-mer frequency, TF over GST control); with ELK4 it was 1.27 fold enrichment (6-mer frequency, TF over GST control). In addition, the binding signal is 1.06 fold enrichment (6-mer frequency, TF over GST control) with ETV2; 1.24 fold enrichment (6-mer frequency, TF over GST control) with ELF3; 1.7 fold enrichment (6-mer frequency, TF over GST control) in the assay with CRX; 1.03 fold enrichment (6-mer frequency, TF over GST control) with ETV1; 1.18 fold enrichment (6-mer frequency, TF over GST control) with ERF; 1.08 fold enrichment (6-mer frequency, TF over GST control) with ETV3L. The binding signal is 1.11 fold enrichment (6-mer frequency, TF over GST control) with ETS2; 1.03 fold enrichment (6-mer frequency, TF over GST control) with SPDEF; 1.19 fold enrichment (6-mer frequency, TF over GST control) with ETV7; 1.1 fold enrichment (6-mer frequency, TF over GST control) with ELF5; 1.07 fold enrichment (6-mer frequency, TF over GST control) in the assay with ETV3; 1.05 fold enrichment (6-mer frequency, TF over GST control) with ETV6.
